This is a sample that favours compounds with a hit; in the whole collection about 2.7% have one here.
INS-1E GSIS act = primary screen for activators of insulin secretion dependent on glucose, INS-1E cells, GLuc reporter luminescence | AID 743287 | hit rate 0.61% among 370,000 | INS-1E GLuc reporter insulin secretion, 2-3 h | activation, % at 16.6 µM;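 active = lowest replicate activation of at least 40%, so every replicate reaches that level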
Wnt act = activators of Wnt/beta-catenin signaling | activation, % at 9.35 µM | Wnt/beta-catenin reporter cell assay, activator, plate reader | hit rate 1.2% among 300,000; in the data active = activation above about 30%, passing the limit was not always enough
MITF TRPM1 HTS = activators of MITF-driven TRPM1 promoter activity in SK-MEL-5 cells; SK-MEL-5 TRPM1-promoter luciferase, 24 h; % of positive control, neutral wells = 0; hit rate 0.75% among 300,000; activation, % at 12.5 µM;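 active = mean activation of at least 80% with every replicate also reaching 80%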
F508del corr = correctors of CFTR F508del function in bronchial epithelial cells | hit rate 0.36% among 350,000 | CFBE cells, YFP halide quenching; stimulated with forskolin plus potentiator P3; % fluorescence drop versus neutral controls | AID 720511 | activity (quench increase), % at 7.58 µM;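 active = mean added fluorescence quench of at least 8% versus neutral control, with both replicates also reaching 8%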;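 note: cells transiently co-express mutant CFTR-F508del with the halide-sensitive YFP; corrector assay measuring rescue of mutant channel to the surface after 24 h compound exposure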
HIV Env fusion = blocks HIV Env-driven cell-cell fusion; inhibition, % at 12.3 µM; HeLa-JRFL Env/CEM21 cell fusion, luciferase; hit rate 1.1% among 360,000;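 active = mean replicate inhibition score of at least 50 and every replicate individually at or above 50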
Large screens that a line does not name were inactive; ! = not confirmed by another sample; [ ] = remark or other dose.

CC1(C)CC2CC(C)(CN2S(=O)(=O)c2cccc(C(=O)OCC(=O)NC(N)=O)c2)C1 (stereo not drawn)	HIV Env fusion 91.3
Cc1nnc(NC(=O)c2ccc(S(=O)(=O)N3CCCCC3)cc2)s1	Wnt act 63
CNc1ccccc1C(C)(C)c1cc(-c2cccc(Br)c2)no1	none
CC1/C(=C\c2ccc(Cl)cc2)C(=O)C2CC1C2(C)C (stereo not drawn)	none (no result: INS-1E GSIS act, F508del corr, HIV Env fusion)
COc1ccc2cc3c(N)nn(C(=O)Cc4c[nH]c5ccccc45)c3nc2c1	HIV Env fusion 90.2
CCCC(=O)N1CC2(CCN(Cc3cccnc3)CC2)c2c([nH]c3cc(OC)ccc23)[C@@H]1CO	none (no result: Wnt act, MITF TRPM1 HTS, HIV Env fusion)
Cc1cc(/C=C2\SC(=S)NC2=O)c(C)n1-c1cccc(O)c1	Wnt act 35.8
CCCCNc1c(-c2ccc(SC(C)CC)cc2)nc2ccccn12 (stereo not drawn)	MITF TRPM1 HTS inconclusive
CCC12CN(S(=O)(=O)c3ccc(C)cc3)CC(CC)(CN(S(=O)(=O)c3ccc(C)cc3)C1)C2=O	HIV Env fusion 108.5 (no result: INS-1E GSIS act, Wnt act, F508del corr)
Cc1cccc(NC(=O)c2cc3ccccc3o2)c1	Wnt act 42 (no result: F508del corr)
COCCN(CC(=O)NC1CCCCC1)C(=O)/C=C/C(=O)c1ccc(OC)cc1O	INS-1E GSIS act 49.1
O=C(NCCc1cccs1)C1CC(c2ccc([N+](=O)[O-])cc2)=NO1 (stereo not drawn)	Wnt act 34.4, MITF TRPM1 HTS 90.5
Cc1ccc(NC(=O)c2cccc(S(=O)(=O)N3CCN(c4ccccc4)CC3)c2)nc1	HIV Env fusion 57
Clc1ccc(OCc2nnc(SCc3nc4ccccc4[nH]3)n2Cc2ccco2)cc1	HIV Env fusion 56.2 (no result: INS-1E GSIS act, Wnt act, MITF TRPM1 HTS, F508del corr)
O=C(NC1CCCCC1)c1cc(-c2ccc(Cl)cc2)on1	none
COc1cccc(Nc2nc(N)nc(-c3oc4ccccc4c3C)n2)c1	none (no result: Wnt act, F508del corr)
COc1ccc(-c2ccc(C3[C@@H]4CN(Cc5cccc(OC)c5)C[C@H]3N4)cc2)cc1 (stereo partly drawn)	INS-1E GSIS act 51.0! (no result: Wnt act, MITF TRPM1 HTS, HIV Env fusion)
COc1cc(NC(=O)c2c(OC)cccc2OC)ccc1NC(=O)c1cc2ccccc2o1	MITF TRPM1 HTS 93 (no result: INS-1E GSIS act, F508del corr)
O=C(NC(=S)Nc1ccc(Br)cn1)c1cccs1	Wnt act 59
O=C1N=C(N2CCCCC2)SC1=C1CCCC1	none (no result: INS-1E GSIS act, F508del corr)
COc1ccc(NC(=O)Nc2ccc3c(c2)C(=O)N([C@H](C)CO)C[C@@H](C)[C@@H](CN(C)Cc2ccncc2)OCCCC[C@@H](C)O3)cc1	none (no result: Wnt act, MITF TRPM1 HTS)
Cc1ccc(C(=O)n2nc(-c3ccccc3)nc2NCc2ccco2)cc1	none (no result: HIV Env fusion)
O=C(Nc1ccc2c(c1)OCO2)c1cncc(Br)c1	none (no result: Wnt act, F508del corr)
COC(=O)C(NC(=O)c1ccccc1C)(Nc1ncc(S(=O)(=O)c2ccc([N+](=O)[O-])cc2)s1)C(F)(F)F (stereo not drawn)	HIV Env fusion inconclusive (no result: INS-1E GSIS act, MITF TRPM1 HTS, F508del corr)
CCOc1ncccc1C(=O)OCC(=O)NCc1ccc2c(c1)OCO2	none
COc1ccc(/C=N/NC(=O)c2ccncc2)cc1OC	none
CCc1nc2c(OCc3ccc(C(F)(F)F)cc3)cccn2c1N(C)C(=O)c1ccco1	HIV Env fusion 57 (no result: MITF TRPM1 HTS)
Cc1ccsc1/C=N/n1c(-c2ccncc2)n[nH]c1=S	INS-1E GSIS act 48 (no result: F508del corr)
CCC(=O)Nc1cc(C)c(NC(=O)c2ccco2)cn1	none (no result: INS-1E GSIS act, F508del corr)
CC(C)NC(=O)N(C)C[C@@H]1OCCCC[C@@H](C)Oc2ccc(NC(=O)CCC(F)(F)F)cc2C(=O)N([C@@H](C)CO)C[C@@H]1C	none (no result: Wnt act, MITF TRPM1 HTS)
Cc1ccc(-n2c(C)cc(C(=O)CSc3nnnn3C)c2C)cc1	Wnt act 62.5 (no result: INS-1E GSIS act, F508del corr)
CC(C)(C)c1ccc(-c2cc(-c3ccccc3O)[nH]n2)cc1	INS-1E GSIS act 68
C[C@@H]1CCCCO[C@H](CN(C)Cc2ccc(C(F)(F)F)cc2)[C@@H](C)CN([C@H](C)CO)C(=O)c2cc(NC(=O)Cc3ccccc3)ccc2O1	none (no result: Wnt act, MITF TRPM1 HTS)
N#C[C@H]1[C@@H](c2ccccc2/C=C/c2ccccc2)[C@@H](CO)N1S(=O)(=O)c1cccc(F)c1	HIV Env fusion 58[16.7 µM] (no result: Wnt act, MITF TRPM1 HTS)
Cc1noc(C)c1NC(=O)N(C)C[C@@H]1Oc2ncc(C3=CCCCC3)cc2C(=O)N([C@@H](C)CO)C[C@@H]1C	none (no result: Wnt act, MITF TRPM1 HTS, HIV Env fusion)
Cc1cccc(/C(N)=N/OC(=O)c2ccc(Br)o2)c1	Wnt act 46.5 (no result: F508del corr)
COc1ccc(-c2nnc(SCC(=O)N3CCCCC3)o2)cc1OC	none
COC(=O)C1=C(N)Oc2cc(N(C)C)ccc2C1c1ccccc1OC (stereo not drawn)	HIV Env fusion 61.0 (no result: INS-1E GSIS act, Wnt act, MITF TRPM1 HTS, F508del corr)
O=C(Nc1ccc2c(c1)OCCO2)c1cncc(Br)c1	Wnt act 40.9 (no result: MITF TRPM1 HTS, F508del corr)
Cc1noc(C)c1S(=O)(=O)Nc1ccc2c(c1)C(=O)N([C@H](C)CO)C[C@@H](C)[C@@H](CN(C)C(=O)NC1CCCCC1)O2	none (no result: Wnt act, MITF TRPM1 HTS, HIV Env fusion)
CO[C@@H]1CC[C@@H]2CCOc3ccc(C#N)cc3C(=O)N(C)C[C@H](C)C(=O)N(C)C[C@@H]1O2	none (no result: Wnt act, MITF TRPM1 HTS, F508del corr)
COc1ccccc1CCn1cnc(-c2ccccc2F)c1CC(C)C	INS-1E GSIS act 41.9 (no result: MITF TRPM1 HTS)
Cc1cc(C)n(-c2nc(SCC(=O)O)c3c4c(sc3n2)COC(C)(C)C4)n1	INS-1E GSIS act 43
COC(=O)C1=C(C)N(CC2CC2)C(=O)N[C@H]1c1ccc(Br)cc1	HIV Env fusion 77.5 (no result: MITF TRPM1 HTS)
CCCCN(CC)c1nc(-c2ccncc2)nc2ccccc12	HIV Env fusion 64.1 (no result: INS-1E GSIS act, Wnt act, F508del corr)
COc1ccc2c3c(n(C)c2c1)[C@H](CO)N(C(=O)CN1CCOCC1)CC31CN(Cc2ccncc2)C1	none (no result: Wnt act, MITF TRPM1 HTS)
c1ccc(N/N=C(\Cc2nc3ccccc3[nH]2)c2ccccc2)cc1	none
C[C@H]1CN([C@@H](C)CO)C(=O)c2cc(C#CC3CCCCC3)cnc2O[C@H]1CN(C)C(=O)NC1CCCC1	none (no result: Wnt act, MITF TRPM1 HTS)
O=C(NCC1CCCO1)c1cc(-c2ccc(Cl)cc2Cl)on1 (stereo not drawn)	Wnt act 36.6 (no result: INS-1E GSIS act, MITF TRPM1 HTS, F508del corr)
Cc1ccc(C2CC(=O)c3cnc(N4CCc5ccccc5C4)nc3C2)cc1 (stereo not drawn)	HIV Env fusion 68 (no result: INS-1E GSIS act, Wnt act, F508del corr)
O=C1CCCc2c1[nH]c1ccc(Cl)cc21	HIV Env fusion 82.8 (no result: INS-1E GSIS act, F508del corr)
Cc1ccnc(NC(=O)C2COc3ccccc3O2)c1 (stereo not drawn)	Wnt act 58, MITF TRPM1 HTS 88
COc1ccc2cc3cc(C(=O)NCCc4ccc(OC)c(OC)c4)oc3nc2c1	HIV Env fusion 68 (no result: INS-1E GSIS act, F508del corr)
COc1ccc(/C=C/C(=O)NC(=S)Nc2ccccc2)cc1OC	none
COC(=O)[C@]1(C)N[C@H](CN(C)C(=O)Nc2ccc(OC)cc2)[C@@H]2C(=O)N(Cc3ccccc3)C(=O)[C@@H]21	HIV Env fusion inconclusive

Assay outcomes from PubChem BioAssay.
